Source: PubChem BioAssay AID1159580 (chemical genetic matrix, 2015)
The campaign covered roughly 5,500 compounds. About 2,000 (36%) were called active. About 18% were inconclusive and are not listed. No stated cut-off is given here; in the data, active means normalized growth mostly below about 0.91 (no sharp cut-off); inconclusive means no clear call, values can overlap the other calls; inactive means mostly above about 0.92. The list shows a part of the results.

Test: chemical genetic growth profiling, strain panel (AID 1159580);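 further: tested at 20 µM; growth read once vehicle control cultures reached saturation at 30 °C; 1 = growth at the plate median or of vehicle wells; lower values mean less growth of the strain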
Details: S. cerevisiae deletion strains, growth OD

Measured: normalized growth

C[N+]1(C)C[C@H](O)[C@H](C(=O)[O-])C1
inactive: locus YAL013W, strain DEP1, active compounds read low 1.01 | locus YAL021C, strain ccr4, active compounds read low 0.996 | locus YAL026C, strain drs2, active compounds read low 1.03 | locus YAL030W, strain snc1, active compounds read low 1.01 | locus YBL061C, strain skt5, active compounds read low 1.01 | locus YBR009C, strain hhf1, active compounds read low 1.05 | locus YBR021W, strain FUR4, active compounds read low 1.01 | locus YBR023C, strain chs3, active compounds read low 1.02 | locus YBR171W, strain sec66, active compounds read low 1.03 | locus YBR229C, strain ROT2, active compounds read low 1.01 | locus YBR231C, strain swc5, active compounds read low 1.02 | locus YBR279W, strain paf1, active compounds read low 1.01 | locus YCL011C, strain gbp2, active compounds read low 1.02 | locus YCL016C, strain dcc1, active compounds read low 1.02 | locus YCL029C, strain bik1, active compounds read low 0.996 | locus YCL061C, strain MRC1, active compounds read low 1.02 | locus YCL069W, strain vba3, active compounds read low 1.01 | locus YCR088W, strain abp1, active compounds read low 1.01 | locus YDL005C, strain med2, active compounds read low 1.01 | locus YDL035C, strain GPR1, active compounds read low 1.01 | locus YDL040C, strain nat1, active compounds read low 1.01 | locus YDL074C, strain BRE1, active compounds read low 1.02 | locus YDL101C, strain DUN1, active compounds read low 1.02 | locus YDL134C, strain PPH21, active compounds read low 1.01 | locus YDL185W, strain tfp1, active compounds read low 0.995 | locus YDL192W, strain arf1, active compounds read low 1 | locus YDR001C, strain nth1, active compounds read low 1.01 | locus YDR069C, strain doa4, active compounds read low 1.03 | locus YDR101C, strain arx1, active compounds read low 0.988 | locus YDR137W, strain rgp1, active compounds read low 1.01 | locus YDR150W, strain NUM1, active compounds read low 1.01 | locus YDR159W, strain sac3, active compounds read low 1.02 | locus YDR162C, strain NBP2, active compounds read low 1.01 | locus YDR195W, strain ref2 1.03 | locus YDR297W, strain sur2, active compounds read low 1.01 | locus YDR318W, strain mcm21, active compounds read low 1.01 | locus YDR334W, strain swr1, active compounds read low 1.02 | locus YDR335W, strain msn5, active compounds read low 1.01 | locus YDR388W, active compounds read low 1.01 | locus YDR392W, strain spt3, active compounds read low 0.996 | locus YDR502C, strain sam2, active compounds read low 0.994 | locus YEL003W, strain gim4, active compounds read low 1.02 | locus YEL037C, strain rad23, active compounds read low 1.01 | locus YEL061C, strain CIN8 (second series), active compounds read low 1.01 | locus YEL061C, strain CIN8, active compounds read low 1 | locus YER015W, strain faa2, active compounds read low 1.01 | locus YER016W, strain bim1, active compounds read low 1.01 | locus YER110C, active compounds read low 0.992 | locus YER111C, strain swi4, active compounds read low 1.02 | locus YER155C, strain BEM2 (second series), active compounds read low 1.05 | locus YER155C, strain BEM2, active compounds read low 1 | locus YER167W, strain BCK2, active compounds read low 1.01 | locus YFR010W, strain ubp6, active compounds read low 1.02 | locus YGL078C, strain dbp3, active compounds read low 0.999 | locus YGL086W, strain mad1, active compounds read low 0.968 | locus YGL167C, strain pmr1, active compounds read low 1.02 | locus YGL173C, strain kem1, active compounds read low 1.02 | locus YGL227W, strain vid30, active compounds read low 1.01 | locus YGL240W, strain doc1, active compounds read low 1.04 | locus YGL248W, strain PDE1, active compounds read low 1.01 | locus YGL253W, strain hxk2, active compounds read low 1.03 | locus YGR078C, strain PAC10, active compounds read low 1.01 | locus YGR135W, strain pre9, active compounds read low 1 | locus YGR229C, strain SMI1, active compounds read low 1.01 | locus YGR252W, strain gcn5, active compounds read low 0.992 | locus YHR013C, strain ard1, active compounds read low 0.999 | locus YHR027C, strain rpn1, active compounds read low 1.01 | locus YHR030C, strain SLT2, active compounds read low 1.01 | locus YHR079C, strain IRE1 (second series), active compounds read low 1 | locus YHR094C, strain hxt1, active compounds read low 0.993 | locus YHR129C, strain ARP1, active compounds read low 1.01 | locus YHR142W, strain chs7, active compounds read low 0.98 | locus YHR200W, strain rpn10, active compounds read low 0.995 | locus YIL066C, strain RNR3, active compounds read low 1.01 | locus YIL073C, strain SPO22, active compounds read low 1.1 | locus YIL125W, strain kgd1, active compounds read low 0.996 | locus YIR030C, strain dcg1, active compounds read low 0.995 | locus YJL092W, strain hpr5, active compounds read low 1.01 | locus YJL095W, strain BCK1 (second series), active compounds read low 1.01 | locus YJL095W, strain BCK1, active compounds read low 1.01 | locus YJL115W, strain asf1, active compounds read low 1.02 | locus YJL129C, strain trk1, active compounds read low 1.01 | locus YJL134W, strain LCB3, active compounds read low 1 | locus YJL154C, strain vps35, active compounds read low 1.01 | locus YJL164C, strain tpk1, active compounds read low 1.01 | locus YJL166W, strain qcr8, active compounds read low 1.01 | locus YJL168C, strain set2, active compounds read low 1 | locus YJL187C, strain SWE1 (second series), active compounds read low 1.02 | locus YJL187C, strain SWE1, active compounds read low 1.01
